Bioassay records as filed in PubChem.
G9a block – blocks human histone lysine methyltransferase G9a; hit rate 8.8% among 350,000; Q96KQ7; Potency, µM (highest dose often 102 µM), usual class: inhibitors; AID 504332; G9a H3K9 monomethylation, AlphaScreen, 2 h; also: nearly all actives have a fitted effect of over 75% in size
Target sequence (Q96KQ7 913-1193 limits assumed): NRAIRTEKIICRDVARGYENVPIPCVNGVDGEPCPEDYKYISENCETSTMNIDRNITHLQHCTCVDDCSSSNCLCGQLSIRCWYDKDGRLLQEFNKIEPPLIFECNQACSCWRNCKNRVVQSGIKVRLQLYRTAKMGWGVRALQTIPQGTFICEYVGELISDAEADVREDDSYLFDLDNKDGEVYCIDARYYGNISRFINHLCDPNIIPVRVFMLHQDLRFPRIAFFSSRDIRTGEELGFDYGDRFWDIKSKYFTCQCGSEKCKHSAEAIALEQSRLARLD
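Compounds were preincubated with 20 nM G9a for 15 min, after which biotinylated H3K9 peptide (500 nM) and SAM (20 uM) started a 2 h room-temperature reaction. Monomethylated product was quantified by antibody-based AlphaScreen chemiluminescence.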
HP1b chromo inh – blocks HP1-beta chromodomain binding to methylated histone tails | hit rate 0.56% among 390,000 | AlphaScreen HP1-beta / biotin-H3K9me3 peptide binding | P83916 | AID 540317 | Potency, µM (highest dose often 114 µM), usual class: inhibitors; also: nearly all actives have a fitted effect of over 70% in size
Target sequence (P83916 whole entry, looked up): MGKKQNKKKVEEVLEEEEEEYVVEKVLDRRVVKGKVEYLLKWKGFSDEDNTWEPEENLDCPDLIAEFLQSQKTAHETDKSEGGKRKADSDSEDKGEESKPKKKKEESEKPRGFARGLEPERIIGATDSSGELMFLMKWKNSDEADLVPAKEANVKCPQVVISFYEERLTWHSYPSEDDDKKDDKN
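AlphaScreen: HP1-beta (50 nM) preformed 30 min with biotin-H3(1-18)K9me3 peptide (50 nM) in PBS pH 7.4, 0.01% Tween-20. Compound added for 30 min at RT, then streptavidin donor/nickel chelate acceptor beads (10 ug/mL) for 30 min.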
BAZ2B block – inhibitors of human BAZ2B bromodomain; Potency, µM (doses to about 114 µM), hits mostly inhibitors; Q9UIF8; AlphaScreen BAZ2B-H3K14Ac peptide displacement; hit rate 4.4% among 360,000; AID 504333; also: nearly all actives have a fitted effect of over 60% in size
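Compounds, titrated to a top concentration of 110 uM, were incubated 30 min at room temperature with preformed BAZ2B/acetyl-K14 H3 peptide complex (50 nM each). Proximity signal was measured by AlphaScreen after 20 min with beads.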
Sfp inh – blocks B. subtilis Sfp PPTase activity. Biochemical Sfp PPTase activity, qHTS. Potency, µM, actives largely listed as inhibitors. Q9F4F7. hit rate 3.5% among 310,000. AID 1490;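 also: the enzyme is Sfp with the accession as filed and its product quenches rhodamine fluorescence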
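Step 1, compound plus 15 nM Sfp-PPTase, 15 min, room temperature. Step 2, add rhodamine-CoA (5 uM) and BHQ-2-YbbR (12.5 uM). Step 3, read 525/598 nm fluorescence at 0 and 30 min.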
JMJD2A Tudor inh – blocks the human JMJD2A Tudor domain; AlphaScreen JMJD2A-Tudor / H3K4me3 peptide binding; Potency, µM (titrated, usually from 114 µM), actives largely listed as inhibitors; hit rate 4.4% among 390,000; also: nearly all actives have a fitted effect of over 50% in size
Numbers stand for hits; n = inactive; u = inconclusive; x = no result given; ! = a repeat was not active; [ ] = remark or other dose. Compounds with a hit are over-represented: about 12% of the library has one in this group of screens. Calls follow the shape of the dose curve; as a rule, active = well fitted curve in the direction sought with a large enough effect; inconclusive = small, poorly fitted or top-dose-only effect, or another doubt; inactive = no such curve, though single readings can be large; an effect the other way counts as inactive or inconclusive.

SMILES | G9a block | HP1b chromo inh | BAZ2B block | Sfp inh | JMJD2A Tudor inh
COc1ccc(CNc2ccc3c(c2)CCC3)cc1Br | 35µM | n | n | n | n
O=C(CONS(=O)(=O)c1ccc(Cl)cc1)NCCNc1ncc(C(F)(F)F)cc1Cl | 56µM | n | n | n | n
Cc1coc2c(C)c3oc(=O)c(CCC(=O)N[C@@H](C)C(=O)N[C@@H](Cc4ccccc4)C(=O)O)c(C)c3cc12 | x | n | u | n | 89.1µM
CCOC(=O)C(=O)/C(C#N)=C/Nc1ccc(Cl)cc1 | u | n | n | n | u
CCOC(=O)c1ccc2c(c1)N(CC(=O)Nc1cc(F)ccc1F)C(=O)c1ccccc1S2 | n | n | n | x | n
O=C(/C=C/c1ccccc1Cl)c1ccc(O)cc1 | n | n | n | n | n
O=C(Oc1cccc(C(=S)N2CCOCC2)c1)c1cc([N+](=O)[O-])cc([N+](=O)[O-])c1 | 35.5µM | n | u | n | u
C/C(CC(=O)NC(C)C)=N\NC(=O)C(c1ccccc1)c1ccccc1 | n | n | n | n | n
O=C(/C=C/c1ccc(Br)cc1)c1ccc(NC2=NCCCS2)cc1 | u | n | u | 40µM | u
CN1CCC(C(=O)C(=O)O)C1=O (stereo not drawn) | x | 70.8µM | x | x | 20µM
CC(C)(C)NC(=O)C(c1ccc(O)cc1)N(Cc1ccco1)C(=O)Cn1nnc(-c2cccs2)n1 (stereo not drawn) | 20µM | n | n | n | u
Cc1n[nH]c(=O)c2c(NC(=O)CSc3nncn3C(C)C)oc(C)c12 | u | n | n | x | n
COc1ccc(OCCOCCN2CCN(C)CC2)cc1 | 22µM | u | 50µM | u | 18µM
C=CCN1C(=O)/C(=C\c2ccc(OC(=O)c3ccco3)c(OC)c2)SC1=S | 14µM | n | 10µM | n | u
C[C@@H](CN(C)C[C@H]1C(=O)O[C@@H]2C[C@@]3(C)CCC[C@]4(CO4)C3CC21)[C@H](O)c1ccccc1 (stereo partly drawn) | x | x | x | n | x
COc1cc(/C=N/NC(=O)c2cc3ccccc3cc2O)ccc1OCCN1CCCCC1 | n | n | n | 40µM | u
COc1ccc2cc(Br)ccc2c1CC(=O)N(C)C | u | n | n | n | n
O=C(CN1CCN(c2ccc(O)cc2)CC1)N(C1CC1)C1CCS(=O)(=O)C1 (stereo not drawn) | n[2.33 µM] | u | n | x | 79µM
COc1ccc(-n2c(CCc3ccccc3)nnc2SCC(=O)c2ccc(Cl)cc2)cc1 | u | n | n | n | n
CC1O[C@@H](O[C@H](C)CC/C=C/C(=O)O)C(O)C[C@H]1O (stereo partly drawn) | n[12.7 µM] | n | n | x | n
COc1ccc(C(=O)c2c(N)sc3c2CCN(C)C3)cc1 | n[0.501 µM] | n | n | n | n
COC(=O)C1=C(C(=O)OC)C(c2ccc(OC)c(OC)c2)c2sc(=O)[nH]c2S1 (stereo not drawn) | 28µM | n | n | 20µM | 40µM
Cc1nc2sccn2c(=O)c1CCN1CCC(=C(c2ccc(F)cc2)c2ccc(F)cc2)CC1 | n | n | u | 56.2µM! | u
CCOC(=O)c1c(CN(C)C)n(C)c2c(O)c(N=NC(N)=O)c3ccc(Br)cc3c12 | n | n | n | n | 35.5µM
Cc1ccc(N2CCN(C3=NC(=O)/C(=C\c4cn[nH]c4-c4ccccc4)S3)CC2)cc1 | n | n | n | n | 50.1µM
SMILES | G9a block | HP1b chromo inh | BAZ2B block | Sfp inh | JMJD2A Tudor inh
COc1cc(NC(=O)c2cccs2)c(OC)cc1NC(=O)CCC(=O)Nc1cccc2ncccc12 | n | n | n | n | n
CS(=O)(=O)N(CC(=O)Nc1ccc(F)cc1F)C1CCCCC1 | x | n | n | n | n
COc1ccc(Br)cc1CNCCSc1nnnn1C | 56.2µM | n | n | n | n
CCc1nnc2c(NCc3ccccc3)nc3ccccc3n12 | n | n | n | x | n
COc1cccc(C(=O)N2CCN(C3CCCCC3)CC2)c1 | x | n | u | n | 11µM
Cc1nc(C)c(-c2csc(Nc3ncccc3C)n2)s1 | x | n | n | n | n
S=c1[nH]nc(-c2cc(-c3ccco3)[nH]n2)n1-c1cccc2ccccc12 | 3.98µM | u | 39.8µM | 10µM | 89.1µM
Cc1ccccc1NC(=S)NC(NC(=O)COc1ccccc1)C(Cl)(Cl)Cl (stereo not drawn) | n | n | n | n | n
CC1CCCC(NC(=O)CSc2nncs2)C1C (stereo not drawn) | n | n | n | x | n
Cc1cccc(OCCn2cnc(Cl)c2Cl)c1 | n | n | 28µM | n | n
Cc1ccc(NC(=O)CN2C(=O)CC(C)S(=O)(=O)c3ccccc32)cc1 (stereo not drawn) | n | n | n | n | n
COCCN(C(=O)COC(=O)COc1ccc2c(c1)CCC2)c1c(N)n(Cc2ccccc2)c(=O)[nH]c1=O | n[0.501 µM] | n | n | x | n
COc1ccc(S(=O)(=O)N2CCOCC2)cc1C(=O)N1CCCC1 | n[12.7 µM] | n | n | n | n
O=C(O)c1ccc2[nH]c3c(c2c1)CCCC3 | n | n | n | n | n
CC(C)N(C(C)C)S(=O)(=O)c1ccc(NN)nc1 | n[12.7 µM] | n | n | 79µM | n
